In the supplement of paper PMC11001985:

What follows are targets tested with C#CCNC(=O)CCSSCCC(=O)NCCc1ccc(C=O)c(C=O)c1 (assay: lysine labeling ratio R10:1 (500 µM / 50 µM probe), SILAC-ABPP in living cells; higher = lower intrinsic lysine reactivity toward the probe, active = 2 or less). Conditions: HeLa; probe concentrations 500 vs 50 µM.
Procedure, shortened: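 The two probe levels, 50 µM and 500 µM, of an alkyne-tagged, disulfide-linked lysine probe were applied to living light and heavy SILAC HeLa cells in PBS at room temperature, and the labels were run in both forward and reverse orientation. Mixed lysates underwent biotin-azide click chemistry, trypsin digestion, neutravidin capture, DTT release and alkylation before LC-MS/MS on a TIMS-TOF Pro. R is the filtered median high-probe/low-probe MS1 peptide ratio for each lysine, summarised as the median over forward and reverse replicates. Nothing above 20 is reported; such values are set to 20.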

UniProt P08670, sequence (P08670 whole entry): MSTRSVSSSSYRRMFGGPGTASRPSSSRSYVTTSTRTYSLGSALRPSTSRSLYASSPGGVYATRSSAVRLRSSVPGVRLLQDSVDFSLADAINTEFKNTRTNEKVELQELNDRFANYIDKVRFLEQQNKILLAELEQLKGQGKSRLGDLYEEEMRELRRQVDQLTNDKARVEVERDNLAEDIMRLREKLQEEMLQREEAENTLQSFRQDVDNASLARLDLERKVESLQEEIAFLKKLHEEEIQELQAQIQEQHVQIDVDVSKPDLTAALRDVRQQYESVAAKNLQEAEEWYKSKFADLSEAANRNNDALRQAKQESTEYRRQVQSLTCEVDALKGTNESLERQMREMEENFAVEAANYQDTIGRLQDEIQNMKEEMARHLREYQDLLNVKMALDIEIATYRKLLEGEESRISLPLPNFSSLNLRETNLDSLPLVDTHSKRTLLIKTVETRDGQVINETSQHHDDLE
UniProt O75367, sequence (O75367 whole entry): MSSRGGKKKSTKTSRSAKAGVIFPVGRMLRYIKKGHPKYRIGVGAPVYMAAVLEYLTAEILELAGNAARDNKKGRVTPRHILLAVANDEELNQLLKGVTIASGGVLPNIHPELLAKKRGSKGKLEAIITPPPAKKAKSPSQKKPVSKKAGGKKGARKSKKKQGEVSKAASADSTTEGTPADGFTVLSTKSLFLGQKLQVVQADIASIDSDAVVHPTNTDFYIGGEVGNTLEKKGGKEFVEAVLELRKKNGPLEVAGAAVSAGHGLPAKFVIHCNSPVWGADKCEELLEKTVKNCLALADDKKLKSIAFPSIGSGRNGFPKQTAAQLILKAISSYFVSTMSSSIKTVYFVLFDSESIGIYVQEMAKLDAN
UniProt P21589, sequence (P21589 whole entry): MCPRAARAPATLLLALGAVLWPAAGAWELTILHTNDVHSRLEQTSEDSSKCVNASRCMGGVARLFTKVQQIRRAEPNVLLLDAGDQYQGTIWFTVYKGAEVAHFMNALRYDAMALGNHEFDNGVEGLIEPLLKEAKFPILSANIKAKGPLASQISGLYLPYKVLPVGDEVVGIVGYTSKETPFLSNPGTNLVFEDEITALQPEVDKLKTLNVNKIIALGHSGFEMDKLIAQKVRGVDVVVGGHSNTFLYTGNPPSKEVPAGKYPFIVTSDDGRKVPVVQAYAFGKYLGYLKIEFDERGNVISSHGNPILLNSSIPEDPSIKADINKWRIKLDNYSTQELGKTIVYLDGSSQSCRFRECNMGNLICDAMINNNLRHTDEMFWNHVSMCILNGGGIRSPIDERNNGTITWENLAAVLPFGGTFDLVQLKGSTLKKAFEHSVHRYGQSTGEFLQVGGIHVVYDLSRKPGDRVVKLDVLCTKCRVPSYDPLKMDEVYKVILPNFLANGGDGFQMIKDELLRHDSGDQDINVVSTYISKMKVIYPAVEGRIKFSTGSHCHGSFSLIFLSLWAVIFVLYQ
UniProt Q00839, sequence (Q00839 whole entry): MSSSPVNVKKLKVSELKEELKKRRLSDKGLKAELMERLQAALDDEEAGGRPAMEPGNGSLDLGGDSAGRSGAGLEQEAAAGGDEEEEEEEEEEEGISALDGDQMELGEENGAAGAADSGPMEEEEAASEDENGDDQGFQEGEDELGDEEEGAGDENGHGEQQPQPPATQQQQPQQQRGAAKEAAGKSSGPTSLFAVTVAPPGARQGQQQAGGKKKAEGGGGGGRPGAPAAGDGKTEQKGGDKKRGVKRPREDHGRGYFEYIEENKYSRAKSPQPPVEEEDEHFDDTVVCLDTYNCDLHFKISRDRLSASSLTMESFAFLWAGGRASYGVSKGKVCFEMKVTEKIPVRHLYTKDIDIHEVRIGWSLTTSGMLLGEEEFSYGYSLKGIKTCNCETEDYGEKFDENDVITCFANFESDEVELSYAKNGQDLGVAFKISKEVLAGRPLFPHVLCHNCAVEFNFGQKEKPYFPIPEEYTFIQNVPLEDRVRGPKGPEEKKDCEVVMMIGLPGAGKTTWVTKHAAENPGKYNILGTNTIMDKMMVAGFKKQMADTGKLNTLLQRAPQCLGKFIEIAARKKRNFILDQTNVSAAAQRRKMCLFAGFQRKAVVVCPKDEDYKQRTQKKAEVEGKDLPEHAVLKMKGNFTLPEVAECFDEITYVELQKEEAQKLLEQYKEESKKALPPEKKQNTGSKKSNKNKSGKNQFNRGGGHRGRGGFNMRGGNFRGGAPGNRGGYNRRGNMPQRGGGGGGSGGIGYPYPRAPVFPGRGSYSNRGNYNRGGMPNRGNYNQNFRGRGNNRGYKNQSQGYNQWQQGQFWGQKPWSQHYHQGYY
UniProt O75369, sequence (O75369 whole entry): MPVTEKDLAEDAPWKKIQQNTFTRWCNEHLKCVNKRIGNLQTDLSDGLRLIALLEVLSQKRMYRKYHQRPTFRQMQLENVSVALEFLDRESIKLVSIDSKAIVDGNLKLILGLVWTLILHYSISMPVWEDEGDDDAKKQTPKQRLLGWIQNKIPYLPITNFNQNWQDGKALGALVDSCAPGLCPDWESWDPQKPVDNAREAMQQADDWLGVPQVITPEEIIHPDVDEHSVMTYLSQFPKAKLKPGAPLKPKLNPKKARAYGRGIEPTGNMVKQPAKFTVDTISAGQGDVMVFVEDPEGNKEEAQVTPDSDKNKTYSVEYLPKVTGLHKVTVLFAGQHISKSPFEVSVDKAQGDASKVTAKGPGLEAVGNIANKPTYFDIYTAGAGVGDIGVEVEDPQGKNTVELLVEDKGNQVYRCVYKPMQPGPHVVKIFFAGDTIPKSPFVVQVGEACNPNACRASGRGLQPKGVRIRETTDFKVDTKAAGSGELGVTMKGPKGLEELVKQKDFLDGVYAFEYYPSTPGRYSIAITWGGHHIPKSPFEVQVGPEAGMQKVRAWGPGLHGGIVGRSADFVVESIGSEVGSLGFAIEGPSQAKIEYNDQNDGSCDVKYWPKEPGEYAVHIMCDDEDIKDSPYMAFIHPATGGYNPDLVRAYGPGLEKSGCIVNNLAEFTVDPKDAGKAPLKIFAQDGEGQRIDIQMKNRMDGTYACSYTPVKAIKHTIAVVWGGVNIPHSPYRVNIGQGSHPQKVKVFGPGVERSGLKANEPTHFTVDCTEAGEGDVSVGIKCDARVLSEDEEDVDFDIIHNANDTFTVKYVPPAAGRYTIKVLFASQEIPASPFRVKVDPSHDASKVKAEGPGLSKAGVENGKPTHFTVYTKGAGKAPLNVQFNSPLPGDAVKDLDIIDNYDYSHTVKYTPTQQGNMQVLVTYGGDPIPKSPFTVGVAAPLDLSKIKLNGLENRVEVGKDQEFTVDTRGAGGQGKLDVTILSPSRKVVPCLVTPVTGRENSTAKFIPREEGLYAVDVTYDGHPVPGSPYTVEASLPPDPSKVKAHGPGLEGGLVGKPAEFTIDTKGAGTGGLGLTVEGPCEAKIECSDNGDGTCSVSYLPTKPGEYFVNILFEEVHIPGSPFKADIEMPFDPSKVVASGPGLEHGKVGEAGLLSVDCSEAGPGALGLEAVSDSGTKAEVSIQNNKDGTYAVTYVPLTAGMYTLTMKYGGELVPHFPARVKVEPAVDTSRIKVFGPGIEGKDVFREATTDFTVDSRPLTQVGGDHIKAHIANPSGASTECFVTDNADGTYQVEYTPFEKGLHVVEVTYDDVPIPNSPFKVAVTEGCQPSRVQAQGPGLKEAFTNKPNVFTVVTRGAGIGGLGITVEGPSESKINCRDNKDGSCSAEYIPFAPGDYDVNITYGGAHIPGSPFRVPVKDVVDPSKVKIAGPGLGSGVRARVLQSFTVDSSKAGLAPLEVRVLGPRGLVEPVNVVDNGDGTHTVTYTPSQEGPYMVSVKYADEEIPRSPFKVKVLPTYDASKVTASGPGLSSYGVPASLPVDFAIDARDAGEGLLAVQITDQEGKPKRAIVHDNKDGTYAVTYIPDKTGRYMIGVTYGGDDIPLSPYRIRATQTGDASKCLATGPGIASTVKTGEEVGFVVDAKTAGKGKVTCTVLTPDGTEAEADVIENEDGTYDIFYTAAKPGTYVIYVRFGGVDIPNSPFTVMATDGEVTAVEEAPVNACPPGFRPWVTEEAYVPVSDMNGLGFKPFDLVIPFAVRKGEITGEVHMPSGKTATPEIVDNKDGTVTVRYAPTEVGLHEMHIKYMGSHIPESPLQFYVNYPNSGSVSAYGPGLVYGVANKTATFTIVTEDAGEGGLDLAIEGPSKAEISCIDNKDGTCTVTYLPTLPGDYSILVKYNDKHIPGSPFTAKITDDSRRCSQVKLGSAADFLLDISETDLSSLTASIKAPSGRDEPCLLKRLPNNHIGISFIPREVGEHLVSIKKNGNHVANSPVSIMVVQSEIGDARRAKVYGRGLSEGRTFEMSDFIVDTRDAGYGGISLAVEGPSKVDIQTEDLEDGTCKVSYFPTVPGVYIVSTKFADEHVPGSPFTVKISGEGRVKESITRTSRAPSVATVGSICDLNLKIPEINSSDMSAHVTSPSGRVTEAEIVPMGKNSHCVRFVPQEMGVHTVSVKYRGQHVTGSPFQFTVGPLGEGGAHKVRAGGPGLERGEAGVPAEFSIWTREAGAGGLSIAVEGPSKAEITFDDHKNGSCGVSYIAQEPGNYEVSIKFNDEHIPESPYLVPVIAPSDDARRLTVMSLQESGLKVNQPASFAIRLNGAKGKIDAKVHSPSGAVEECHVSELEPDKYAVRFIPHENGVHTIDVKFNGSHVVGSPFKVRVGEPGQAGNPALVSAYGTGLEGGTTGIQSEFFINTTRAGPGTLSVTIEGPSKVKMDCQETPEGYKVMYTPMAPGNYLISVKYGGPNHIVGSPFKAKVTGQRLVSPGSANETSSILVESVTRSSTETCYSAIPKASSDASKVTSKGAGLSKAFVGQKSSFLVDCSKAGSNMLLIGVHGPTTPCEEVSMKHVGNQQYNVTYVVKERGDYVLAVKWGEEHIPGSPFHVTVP
UniProt P30626, sequence (P30626 whole entry): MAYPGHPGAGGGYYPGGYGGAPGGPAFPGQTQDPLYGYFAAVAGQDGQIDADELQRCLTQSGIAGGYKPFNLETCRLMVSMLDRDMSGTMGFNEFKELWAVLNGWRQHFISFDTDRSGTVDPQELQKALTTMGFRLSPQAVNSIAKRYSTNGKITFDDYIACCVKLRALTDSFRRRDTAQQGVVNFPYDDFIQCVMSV

Target | lysine labeling ratio R10:1
HNRNPU (lysine site: K343) (UniProt Q00839) | 3.69 (inactive)
H2AFY (lysine site: K18) (UniProt O75367) | 3.07 (inactive)
UniProt P05787 (lysine site: K207) | 3.47 (inactive)
RPSA (lysine site: K52) (UniProt P08865) | 1.63 (active)
APP (lysine site: K521) (UniProt P05067) | 5.65 (inactive)
NUMA1 (lysine site: K573) (UniProt Q14980) | 1.46 (active)
FLNB (lysine site: K746) (UniProt O75369) | 3.48 (inactive)
CD9 (lysine site: K131) (UniProt P21926) | 7.57 (inactive)
VIM (lysine site: K445) (UniProt P08670) | 10.9 (inactive)
EPCAM (lysine site: K129) (UniProt P16422) | 6.18 (inactive)
MYH9 (lysine site: K1828) (UniProt P35579) | 2.77 (inactive)
LMO7 (lysine site: K1405) (UniProt Q8WWI1) | 1.4 (active)
SRI (lysine site: K146) (UniProt P30626) | 4.33 (inactive)
CHCHD3 (lysine site: K63) (UniProt Q9NX63) | 1.33 (active)
GHITM (lysine site: K76) (UniProt Q9H3K2) | 4.44 (inactive)
L1CAM (lysine site: K230) (UniProt P32004) | 5.86 (inactive)
UniProt P21589 (lysine site: K326) | 1.17 (active)
